Measured values as given in PubChem BioAssay.
Activity calls are given as the source filed them. Unless noted, no rule for the calls is given here.

What was measured:
[1] = HepG2 liver cancer cell viability effects, profiling panel, resazurin fluorescence, 24 h, PK04 Diversity Set (AID 1172); conditions: higher = more signal; also: test concentration not given here
[2] = basal S. cerevisiae growth modulation, no modifier, primary screen, OD600, strain BY4716, 24 h, basal condition (AID 1173); conditions: OD600, 24 h, higher = more signal, called active from +8 up or from −8 down
[3] = MM1S myeloma cell viability, profiling panel, resazurin fluorescence, basal, 24 h, PK04 Diversity Set (AID 1174); conditions: higher = more signal, called active from +8 up or from −8 down;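 also: MM1S multiple myeloma cell line; test concentration not given here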
[4] = biological target: Dihydroorotate dehydrogenase (quinone), mitochondrial (Plasmodium falciparum (isolate 3D7)) (UniProt Q08210); test: PfDHODH enzyme inhibitors, primary screen, biochemical, C-terminal His tag, absorbance 600 nm (AID 1175); conditions: DCIP absorbance 600 nm, higher = more signal, called active from +8 up or from −8 down;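 also: recombinant parasite enzyme with a five histidine tag at its C terminus; test concentration not given here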
Chain of Dihydroorotate dehydrogenase (quinone), mitochondrial (Plasmodium falciparum (isolate 3D7)) (Q08210 whole entry, looked up): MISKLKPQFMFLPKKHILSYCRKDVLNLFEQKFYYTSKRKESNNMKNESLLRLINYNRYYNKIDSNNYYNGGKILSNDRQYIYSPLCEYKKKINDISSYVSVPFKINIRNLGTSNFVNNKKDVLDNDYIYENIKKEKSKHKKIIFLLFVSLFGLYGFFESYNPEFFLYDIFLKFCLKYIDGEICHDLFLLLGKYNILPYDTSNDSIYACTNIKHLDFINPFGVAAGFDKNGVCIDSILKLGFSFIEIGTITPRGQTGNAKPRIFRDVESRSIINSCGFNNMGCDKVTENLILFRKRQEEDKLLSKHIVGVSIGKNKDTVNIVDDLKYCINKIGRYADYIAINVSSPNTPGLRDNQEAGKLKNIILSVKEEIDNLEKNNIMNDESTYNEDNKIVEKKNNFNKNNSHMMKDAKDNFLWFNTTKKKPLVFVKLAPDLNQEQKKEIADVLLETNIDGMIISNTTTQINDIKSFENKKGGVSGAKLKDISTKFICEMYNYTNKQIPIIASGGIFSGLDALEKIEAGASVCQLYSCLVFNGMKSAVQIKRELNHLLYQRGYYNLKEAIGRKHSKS

[5] = P. aeruginosa biofilm formation inhibitors, primary screen, strain PAO1, LB-PBS medium, absorbance 600 nm (AID 1176); also: test concentration not given here; conditions: P. aeruginosa PAO1 growth/biofilm, A600, 12 h; higher = more signal
[6] = S. cerevisiae RM11-1a growth modifiers, primary screen, strain RM11-1a, OD600, basal, 24 h (AID 1177); conditions: OD600, 24 h, higher = more signal, called active from +8 up or from −8 down;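 also: cultures grown under basal conditions with no added stressor; test concentration not given here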
[7] = E. coli acrAB mutant growth effects, primary screen, E. coli filamentation inducers, strain DRC39, OD650, 24 h (AID 1178); conditions: higher = more signal, called active from +8 up or from −8 down;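 also: growth measured as culture turbidity by optical density at 650 nm; test concentration not given here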
[8] = E. coli acrAB mutant growth effects, primary screen, E. coli filamentation inducers, strain DRC39, OD650, 48 h (AID 1179);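 also: screen aims at cell division blockers that make cells filament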; conditions: E. coli DRC39 delta-acrAB growth, higher = more signal, called active from +8 up or from −8 down
[9] = RPMI8226 myeloma cell viability, profiling panel, resazurin fluorescence, basal, 24 h, PK04 Diversity Set (AID 1180); conditions: higher = more signal;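 also: RPMI8826 multiple myeloma cell line at 5000 cells per well; test concentration not given here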
[10] = biological target: E3 ubiquitin-protein ligase XIAP (Homo sapiens) (UniProt P98170); test: XIAP binders, primary screen, biophysical, small-molecule microarray, fluorescence 635 nm (AID 1181); conditions: small-molecule microarray binding, higher = more signal;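 also: score merges 667 nm emission and signal to noise over triplicate slides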
Chain of E3 ubiquitin-protein ligase XIAP (Homo sapiens) (P98170 whole entry, looked up): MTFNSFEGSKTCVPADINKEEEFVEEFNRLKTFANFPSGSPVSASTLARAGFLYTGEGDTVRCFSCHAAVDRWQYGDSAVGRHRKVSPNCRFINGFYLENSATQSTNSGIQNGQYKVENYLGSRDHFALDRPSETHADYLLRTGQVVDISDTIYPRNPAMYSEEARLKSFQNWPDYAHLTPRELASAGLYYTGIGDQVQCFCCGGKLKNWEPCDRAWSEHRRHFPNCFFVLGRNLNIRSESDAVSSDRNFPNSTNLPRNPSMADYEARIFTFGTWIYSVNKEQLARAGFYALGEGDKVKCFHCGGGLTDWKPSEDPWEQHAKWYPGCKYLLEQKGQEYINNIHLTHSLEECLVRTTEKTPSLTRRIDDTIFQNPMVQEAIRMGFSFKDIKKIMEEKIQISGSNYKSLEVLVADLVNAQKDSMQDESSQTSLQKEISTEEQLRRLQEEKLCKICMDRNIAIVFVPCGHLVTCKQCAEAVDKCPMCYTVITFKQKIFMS

| Compound | z-score [1] | z-score [2] | z-score [3] | composite z-score [4] | z-score [5] | z-score [6] | z-score [7] | z-score [8] | z-score [9] | composite z-score [10] |
| --- | --- | --- | --- | --- | --- | --- | --- | --- | --- | --- |
| CCCC[C@@H]1C[C@H]1[C@@H](NC(=O)c1ccc(-c2ccccc2)cc1)c1ccc(-c2ccccc2)cc1 | 0.543 | -0.498 (inactive) | -0.271 (inactive) | -1.12 (inactive) | 0.315 (inactive) | 0.0066 (inactive) | -0.836 (inactive) | -1.19 (inactive) | -0.0454 | 0.359 |
| CC(C)C[C@@H]1NC(=O)[C@H]2C[C@@H](C(=O)NCCCCCCNC(=O)CS)[C@@H](c3cccc(OCCO)c3)N2C1=O | 0.808 | -0.632 (inactive) | 0.259 (inactive) | -0.625 (inactive) | -0.145 (inactive) | 0.652 (inactive) | 0.941 (inactive) | 1.08 (inactive) | -0.258 | 0.356 |
| COC(=O)[C@@]1(Cc2ccccc2)[C@H]2c3cc(C(=O)N4CCCC4)n(Cc4ccc(C)o4)c3C[C@H]2CN1C(=O)c1ccccc1 | -1.59 | 0.476 (inactive) | -1.5 (inactive) | -0.376 (inactive) | 0.399 (inactive) | -0.219 (inactive) | -0.691 (inactive) | -0.471 (inactive) | -2.47 | 0.0632 |
| O=c1cccc(CCc2ccccc2)o1 | -0.523 | -3.45 (inactive) | -0.0074 (inactive) | -1.19 (inactive) | -0.156 (inactive) | -0.259 (inactive) | -0.74 (inactive) | -0.608 (inactive) | -0.753 | 0.273 |
| N#Cc1ccc(NN2C(C(O)c3cccs3)C=CC3C(=O)N(c4ccccc4)C(=O)C32)cc1 (stereo not given) | -0.375 | -1.97 (inactive) | 0.0171 (inactive) | -1.41 (inactive) | 1.08 (inactive) | -1.59 (inactive) | 0.766 (inactive) | 1.36 (inactive) | 0.131 | -0.126 |
| COCCOC(=O)N1C(=O)[C@@]2(c3cc(C#CCNC(N)=O)ccc31)[C@H](c1ccc(OCCO)cc1)N1[C@H](c3ccccc3)[C@H](c3ccccc3)OC(=O)[C@H]1[C@@H]2C(=O)N1CCc2cc(OC)c(OC)cc2C1 | 0.358 | 2.29 (inactive) | 0.296 (inactive) | -0.597 (inactive) | 2.26 (inactive) | 3.21 (inactive) | 0.583 (inactive) | 0.582 (inactive) | 0.665 | -0.0999 |
| COC(=O)C(CC#Cc1ccc2c(c1)[C@]1(C(=O)N2)[C@H](C(=O)NC[C@H](O)c2ccccc2)[C@H]2C(=O)O[C@H](c3ccccc3)[C@H](c3ccccc3)N2[C@@H]1c1ccc(OCCO)cc1)C(=O)OC | 0.0416 | 1.77 (inactive) | -0.0507 (inactive) | -16.8 (active) | 3.42 (inactive) | 2.62 (inactive) | 0.389 (inactive) | 0.335 (inactive) | -0.223 | 0.201 |
| COCCOC(=O)N1C(=O)[C@@]2(c3cc(C#CCNC(N)=O)ccc31)[C@H](C(=O)N1CCc3cc(OC)c(OC)cc3C1)[C@H]1C(=O)O[C@H](c3ccccc3)[C@H](c3ccccc3)N1[C@@H]2c1ccc(OCCO)cc1 | 0.631 | 2.28 (inactive) | 0.761 (inactive) | -0.232 (inactive) | 1.92 (inactive) | 2.97 (inactive) | 0.987 (inactive) | 0.781 (inactive) | 0.856 | 0.122 |
| CC(=O)NCCCC[C@@H]1NC(=O)[C@@H]2C[C@H](C(=O)NCCCCCCNC(=O)CS)[C@H](c3ccc(O)cc3)N2C1=O | 0.107 | -0.688 (inactive) | -0.568 (inactive) | -0.344 (inactive) | -0.434 (inactive) | 0.208 (inactive) | -0.356 (inactive) | -0.214 (inactive) | -0.763 | -0.0773 |
| O=C(O)[C@H]1C[C@H]2C(=O)NCC(=O)N2[C@H]1c1ccc(O)cc1 | 1.46 | -1.25 (inactive) | 0.866 (inactive) | -0.592 (inactive) | 0.0904 (inactive) | -0.804 (inactive) | 1.49 (inactive) | 1.51 (inactive) | 0.839 | -0.211 |
| O=C1O[C@@H](c2ccccc2)[C@@H](c2ccccc2)N2[C@@H](c3ccccc3OCCO)[C@]3(C(=O)Nc4ccc(C#CC5(O)CCCCCC5)cc43)[C@@H](C(=O)Nc3nc4ccccc4s3)[C@H]12 | -0.592 | 0.193 (inactive) | -3.35 (inactive) | 0.18 (inactive) | 2.5 (inactive) | 1.86 (inactive) | -0.994 (inactive) | -1.19 (inactive) | -4.98 | 0.0077 |
| CCOc1cc(C(O)C2C=CC3C(=O)N(c4ccccc4)C(=O)C3N2Nc2ccc([N+](=O)[O-])cc2)ccc1O (stereo not given) | -0.506 | -0.571 (inactive) | -0.669 (inactive) | 0.377 (inactive) | 0.878 (inactive) | -0.864 (inactive) | -0.763 (inactive) | -0.709 (inactive) | -0.901 | -0.127 |
| Cc1cc(C)cc(N2C(=O)CS(=O)(=O)C2c2cccc([N+](=O)[O-])c2)c1 (stereo not given) | -0.0507 | -0.658 (inactive) | -0.208 (inactive) | -2.1 (inactive) | -0.407 (inactive) | -0.438 (inactive) | 0.899 (inactive) | 1.04 (inactive) | -0.194 | -0.22 |
